Active and inactive are the calls of the source.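 The calls were made as follows: active = average half-effect concentration of 10 µM or less in every one of the four cell panels; inactive = the rest.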

The assay has as its system HL-1. Nature of the assay: cardiomyocyte survival under oxidative or metabolic stress – cell-based, panel, H9c2 and HL-1, H2O2, 2-deoxyglucose, ATP luminescence, SAR follow-up (AID 651642). Conditions: H9c2/HL-1 cardiomyocyte 2-deoxyglucose damage, mean of runs, with 2-deoxyglucose.
In the case of `COc1ccc2c(c1OC)C(=O)N1c3ccccc3C(=O)N(Cc3cccc(F)c3)C21` (configuration not stated), the compound was called active.

Regarding `COc1cc(-c2cc(C(=O)NCC(=O)O)c3ccccc3n2)cc(OC)c1OC`, the compound was called inactive. As for `CCOC(=O)c1cccc(NC(=O)CNC(=O)c2cc(-c3cc(OC)c(OC)c(OC)c3)nc3c(Cl)cccc23)c1`, the compound was called inactive. With `CCOC(=O)c1cccc(NC(=O)c2cc(-c3cc(OC)c(OC)c(OC)c3)nc3c(Cl)cccc23)c1` the entry was “inactive”; with `CCOC(=O)c1cccc(NC(=O)c2cc(-c3cc(OC)c(OC)c(OC)c3)nc3ccc(Br)cc23)c1`, “inactive”. Turning to `COc1cc(-c2cc(C(=O)Nc3cccc(C(C)=O)c3)c3ccccc3n2)cc(OC)c1OC`, the outcome was active. For `COc1cc(-c2cc(C(=O)Nc3cccc(C(N)=O)c3)c3ccccc3n2)cc(OC)c1OC`, the compound was called inactive.

In the case of `COc1cc(-c2cc(C(=O)Nc3cccc(C(=O)O)c3)c3ccccc3n2)cc(OC)c1OC`, the compound was called inactive. With `COc1ccc2c(c1OC)C(=O)N1c3ccccc3C(=O)N(Cc3ccncc3)C21` (configuration not stated) the entry was “inactive”; with `COc1ccc2c(c1OC)C(=O)N1c3ccccc3C(=O)N(Cc3ccccc3F)C21` (configuration not stated), “active”. Turning to `COc1cc(-c2cc(C(=O)Nc3cccc(C#N)c3)c3ccccc3n2)cc(OC)c1OC`, the result was inactive. For `COc1cc(-c2cc(C(=O)NCC(=O)Nc3cccc(C(C)=O)c3)c3ccccc3n2)cc(OC)c1OC`, the call was active. `COc1ccc2c(c1OC)C(=O)N1c3ccccc3C(=O)N(Cc3c(Cl)cccc3Cl)C21` (configuration not stated): the compound was classed as inactive. With `COc1ccc2c(c1OC)C(=O)N1c3ccccc3C(=O)N(Cc3ccccn3)C21` (configuration not stated), the result was inactive. Take `COc1ccc(NC(=O)CNC(=O)c2cc(-c3cc(OC)c(OC)c(OC)c3)nc3ccccc23)cc1`: the result was active. With `COc1cc(-c2cc(C(=O)Nc3cccc(C(=O)N4CCOCC4)c3)c3ccccc3n2)cc(OC)c1OC` the entry was “inactive”; with `COc1cc(-c2cc(C(=O)NCC(=O)Nc3ccc(C(C)=O)cc3)c3ccccc3n2)cc(OC)c1OC`, “inactive”; with `CCOC(=O)c1cccc(NC(=O)CNC(=O)c2cc(-c3cc(OC)c(OC)c(OC)c3)nc3ccc(OC)cc23)c1`, “active”. `COc1cc(-c2cc(C(=O)NCC(=O)Nc3cccc(C(C)=O)c3)c3cc(Br)ccc3n2)cc(OC)c1OC`: the compound was classed as active. `COc1cc(-c2cc(C(=O)Nc3cccc(C(C)=O)c3)c3cc(C)ccc3n2)cc(OC)c1OC`: the outcome was inactive. As for `COc1ccc2c(c1OC)C(=O)N1c3ccccc3C(=O)N(Cc3ccccc3)C21` (configuration not stated), the outcome was inactive. With `COc1cc(-c2cc(C(=O)Nc3cccc(C(=O)N(C)C)c3)c3ccccc3n2)cc(OC)c1OC` the entry was “inactive”; with `COC(=O)CNC(=O)c1cccc(NC(=O)c2cc(-c3cc(OC)c(OC)c(OC)c3)nc3ccccc23)c1`, “active”. Take `CCOC(=O)c1cccc(NC(=O)CNC(=O)c2cc(-c3cc(OC)c(OC)c(OC)c3)nc3ccc(F)cc23)c1`: the result was active. Then `CCOC(=O)c1ccc(NC(=O)c2cc(-c3cc(OC)c(OC)c(OC)c3)nc3ccccc23)cc1`, with “inactive”; and `COc1cc(-c2cc(C(=O)NCC(=O)Nc3ccc(C(C)=O)cc3)c3cc(C)ccc3n2)cc(OC)c1OC`, with “active”; and `CCOC(=O)c1cccc(NC(=O)CNC(=O)c2cc(-c3cc(OC)c(OC)c(OC)c3)nc3ccccc23)c1`, with “inactive”. As for `CCOC(=O)c1cccc(NC(=O)c2cc(-c3cc(OC)c(OC)c(OC)c3)nc3ccc(C)cc23)c1`, the result was inactive. Turning to `COc1ccc2c(c1OC)C(=O)N1c3ccccc3C(=O)N(Cc3ccc(C)cc3C)C21` (configuration not stated), the compound was called inactive. Turning to `COC(=O)CNC(=O)c1cc(-c2cc(OC)c(OC)c(OC)c2)nc2ccccc12`, the outcome was inactive.

For the compound `COc1ccc2c(c1OC)C(=O)N1c3ccccc3C(=O)N(Cc3ccc(C)cc3)C21` (configuration not stated), the result was inactive. For the compound `COc1cc(-c2cc(C(=O)Nc3cccc(C(C)=O)c3)c3cc(Br)ccc3n2)cc(OC)c1OC`, the result was inactive.

(Values after PubChem BioAssay AID651642 (Sanford-Burnham Center for Chemical Genomics, 2012).)
